# Test results published in PubChem BioAssay (EPA / NIEHS).
# “And” between values parts separate entries of the source, which are not always exact repeats. Equal values may be shown once. The source holds several records for some structures; these can differ, active in one and inactive in another. The source made the active and inactive calls. How the source made its calls: active means hit-call score of the fitted dose curve at least 0.9, where 1 is the maximum; inactive means score below 0.9.
# Read-out: Matrix Metallopeptidase 9 (MMP9), MMP9 (gene 4318)
# Assay: BSK_BF4T_MMP9: BioMAP Diversity Plus: BF4T Assay for Matrix Metallopeptidase 9 (MMP9) Biomarker Activity (AID 2284276)
# Settings: primary human bronchial epithelial cells with fibroblasts
# Description: BSK_BF4T is a cell-based, multiplexed-readout assay that uses bronchial epithelial cells and dermal fibroblasts, a human vascular primary cell, with measurements taken at 24 hours after chemical dosing in a microplate: 96-well plate.BSK_BF4T_MMP9 is an assay component measured in the BSK_BF4T assay. It measures MMP-9 antibody related to regulation of gene expression using ELISA technology.Data from the assay component BSK_BF4T_MMP9 was analyzed at the endpoint, BSK_BF4T_MMP9, in the positive analysis fitting direction relative to DMSO as the negative control and baseline of activity. Using a type of binding reporter, gain or loss-of-signal activity can be used to understand protein changes. To generalize the intended target to other relatable targets, this assay endpoint is annotated to the 'protease' intended target family, where the subfamily is 'matrix metalloproteinase'.
# The levels of cell surface (or secreted, indicated by the prefix "s") biomarker endpoints were measured by ELISA. Overt cytotoxicity to cells in confluent adherent cultures (all systems other than the BT system) was assessed by measuring total protein levels using sulforhodamine B (SRB) staining in parallel cultures at the time of biomarker measurements, indicated as SRB endpoints. For proliferation assays for adherent cell types, individual cell types are cultured at sub-confluence and relative cell numbers quantified by SRB staining at time points optimized for each system (48 h: 3C and CASM3C systems; 72 h: BT and HDF3CGF systems; 96 h: SAg system). SRB was performed by staining cells with 0.1% SRB after fixation with 10% TCA and reading wells at 560 nm.Viability and proliferation of PBMC (T cells) was quantified by Alamar Blue reduction for the SAg and BT systems. For PBMC viability (referred to as PBMC Cytotoxicity within the assay endpoint names), cells were plated (75,000/well in a 96-well plate) and then chemical samples added for 1 h before addition of activators, SEB and TSST-1 (20 ng/mL final concentration each). Cells were incubated for 90 h. Then, Alamar Blue (20 uL/well) (Invitrogen, Cat DAL1100) was added for 6 h, and the plates were read with a fluorescence microplate reader at 546/580 nm (excitation/emission). For PBMC proliferation, cells were plated and activated as above but incubated for only 16 h prior to addition of Alamar Blue. Plates were read after 6 h.
SMILES,outcome,AC50
OCCCC(F)(F)C(F)(F)C(F)(F)F,inactive,
OCC(F)(F)C(F)(F)C(F)(F)C(F)F,inactive,
NC(=O)C(F)(F)C(F)(F)C(F)(F)C(F)(F)F,inactive,
O=C(O)C(F)(OC(F)(F)C(F)(OC(F)(F)C(F)(OC(F)(F)C(F)(F)C(F)(F)F)C(F)(F)F)C(F)(F)F)C(F)(F)F (stereo not given),inactive,
OCCCC(F)(F)C(F)(F)C(F)(F)C(F)(F)C(F)(F)C(F)(F)C(F)(F)F,,44.8 µM (active) and 55.3 µM (active)
FC(F)(F)C(F)(F)C(F)(F)N(C(F)(F)C(F)(F)C(F)(F)F)C(F)(F)C(F)(F)C(F)(F)F,inactive,
FC(F)(F)C(F)(F)C(F)(F)C(F)(F)C(F)(F)C(F)(F)CC1CO1 (stereo not given),inactive,
FC(F)(F)C(F)(F)C(F)(F)C(F)(F)C(F)(F)C(F)(F)CCS,inactive,
FC(F)(F)C(F)(F)C(F)(F)CI,inactive,
O=C(O)C=C(C(F)(F)F)C(F)(F)F,inactive,
FC(F)(F)C(F)(F)C(F)(F)C(F)(F)C(F)(F)C(F)(F)C(F)(F)C(F)(F)CCS,inactive,
OCC(F)(F)C(F)(F)C(F)(F)F,inactive,
O=C(O)C(F)(F)C(F)(F)C(F)(F)C(F)(F)C(F)(F)C(F)(F)C(F)(F)C(F)(F)C(F)(F)C(F)(F)C(F)(F)C(F)(F)C(F)(F)F,inactive,
O=S(=O)(O)C(F)(F)C(F)(F)C(F)(F)C(F)(F)C(F)(F)C(F)(F)C(F)(F)F,inactive,
FC(F)(F)C(F)(F)C(F)(F)C(F)(F)C(F)(F)C(F)(F)C(F)(F)Br,inactive,
FC1CC(F)(F)C(F)(F)C1(F)F (stereo not given),inactive,
O=C(O)C(F)(F)C(F)(F)C(F)F,inactive,
O=C(O)C(F)(F)C(F)(F)C(F)(F)C(F)(F)C(F)(F)C(F)(F)C(F)(F)C(F)(F)C(F)(F)C(F)F,,21.4 µM (active) and 15.7 µM (active)
N=C(N)C(F)(F)C(F)(F)C(F)(F)C(F)(F)C(F)(F)C(F)(F)C(F)(F)F,inactive,
C=CC(=O)OCC(F)(F)C(F)(F)C(F)(F)C(F)(F)COC(=O)C=C,inactive,18.2 µM (active)

SMILES,outcome,AC50
C=CC(F)(F)C(F)(F)C(F)(F)C(F)(F)C(F)(F)C(F)(F)C(F)(F)C(F)(F)C=C,inactive,
C=CC(=O)OCC(F)(F)C(F)(F)C(F)(F)C(F)(F)C(F)(F)C(F)(F)C(F)(F)F,inactive,
O=C(Cl)C(F)(F)C(F)(F)C(F)(F)C(F)(F)C(F)(F)C(F)(F)C(F)(F)C(F)(F)F,,46.1 µM (active) and 52.4 µM (active) and 49.7 µM (active)
CC(C)(C)C(=O)CC(=O)C(F)(F)C(F)(F)C(F)(F)F,inactive,
CCCCCCCCC(F)(F)C(F)(F)C(F)(F)C(F)(F)C(F)(F)C(F)(F)F,inactive,
CCO[Si](CCC(F)(F)C(F)(F)C(F)(F)C(F)(F)C(F)(F)C(F)(F)F)(OCC)OCC,inactive,
O=C(O)C(F)(F)C(F)(F)F,inactive,
FC(F)(F)C(F)(F)C(F)(F)C(F)(F)C(F)(F)CCI,inactive,
OCC(F)(F)C(F)(F)C(F)(F)C(F)(F)C(F)(F)C(F)(F)F,inactive,
C=CC(F)(F)C(F)(F)C(F)(F)C(F)(F)C(F)(F)C(F)(F)C(F)(F)C(F)(F)F,inactive,
C=C(C)C(=O)OCC(F)(F)C(F)(F)C(F)(F)C(F)(F)C(F)(F)C(F)(F)C(F)(F)F,inactive,
O=C(O)C(F)(F)C(F)(F)C(F)(F)C(F)(F)C(F)(F)C(F)(F)C(F)(F)C(F)(F)C(F)(F)C(F)(F)C(F)(F)C(F)(F)F,inactive,
Cc1ccc(S(=O)(=O)OCC(F)(F)C(F)(F)C(F)(F)C(F)(F)C(F)(F)C(F)F)cc1,inactive,
C=C(C)C(=O)OCC(F)(F)C(F)(F)C(F)(F)F,inactive,
FC(F)(F)C(F)(F)C(F)(F)C(F)(F)CCI,inactive,
O=S(=O)(OCC(F)F)C(F)(F)F,inactive,
O=S(=O)(OCCOC(F)(F)F)C(F)(F)F,inactive,
FC(F)(F)C(F)(F)C(F)(F)C(F)(F)C(F)(F)C(F)(F)C(F)(F)C(F)(F)F,inactive,
FC(F)(F)C(F)(F)CNCC(F)(F)C(F)(F)F,inactive,
